Reference: PubChem BioAssay AID651702 (NMMLSC, 2012)
Screen size: about 360,000 compounds; about 2,400 (0.67%) were called active.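 How the source made its calls: active means inhibition above about 55% (limit read from the data); inconclusive means no clear call, values can overlap the other calls; inactive means the rest.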 The list comes from a sample in which actives are over-represented; it also holds similar structures and randomly drawn compounds.

Assay: LAMP-1 surface exposure blockers, TALL-104 cells – cell-based, flow cytometry, MLPCN library, primary screen (AID 651702)
Conditions: TALL-104 LAMP-1 surface exposure, at 10 µM, stronger effect = higher value, cells stimulated with thapsigargin and PMA

Compound	inhibition
COc1ccccc1NS(=O)(=O)c1ccc(C(=O)N2CCN(c3ccccc3O)CC2)cc1	2.1% (inactive)
OCCn1c(-c2ccccc2)csc1=Nc1ccccc1	-1.3% (inactive)
COc1ccccc1C1=Nc2cccc3cccc(c23)N1	65.7% (active)
Cc1cc(C)cc(NC(=S)NCCCN2CCOCC2)c1	-0.8% (inactive)
CCc1ccc(NC(=O)CS(=O)CC(=O)NCCCc2ccccc2)cc1 (stereo unspecified)	-1.4% (inactive)
COc1ccc(S(=O)(=O)N2CCN(CC(=O)N3CCNC3=O)CC2)cc1OC	-0.1% (inactive)
CCN1C(=O)[C@H]2[C@@H](c3ccc(-c4ccc(OC)cc4)cc3)N[C@@](Cc3ccccc3)(C(=O)OC)[C@H]2C1=O	-2.6% (inactive)
CN1CCN(CCCCOc2cccc3ccccc23)CC1	24.7% (inactive)
CN1CCN(C2Cc3ccc(Cl)cc3Sc3ccc(F)cc32)CC1 (stereo unspecified)	63.7% (active)
Cc1ccc(OCCC(=O)OCC(=O)N2c3ccccc3NC(=O)C2(C)C)cc1	3.1% (inactive)
CCOc1ccc(NC(=O)CN(C)C(=O)CCSc2ccc(F)cc2)cc1OCC	14.3% (inactive)
Cc1c(Cl)cccc1NC(=O)CCC(=O)N/N=C/c1ccco1	4.7% (inactive)
O=C(NCC1CCCO1)C1CCN(C2CCN(C(=O)C3CCCCC3)CC2)CC1 (stereo unspecified)	1.8% (inactive)
COc1ccc(NS(=O)(=O)c2cc(NC(=O)CC(=O)c3ccc([N+](=O)[O-])cc3)ccc2C)cc1	-16.7% (inactive)
COc1ccc(-c2cc(C(=O)N(C)Cc3ccccc3)c3ccccc3n2)cc1	74.5% (active)
COc1cccc(NC(=O)C2C(c3ccccc3)C2(Cl)Cl)c1 (stereo unspecified)	83.9% (active)
CCCN(CC1CC1)C(=S)NC(=O)c1ccccc1Br	-2.1% (inactive)
COC(=O)C1=C(C)N(Cc2ccccc2)C(=NCCCOC(C)C)N[C@H]1c1ccccc1	-2.7% (inactive)
Cc1nc(C(=O)Nc2ccc(Cl)cc2)sc1C1(C)CC(c2ccccc2)=NO1 (stereo unspecified)	1.2% (inactive)

Compound	inhibition
COc1ccc2c(c1)c(C(=O)N/N=C/c1cccs1)c(C)n2C	0.8% (inactive)
CC1Cc2nc(SCC(=O)Nc3ccccc3F)n(C)c(=O)c2S1 (stereo unspecified)	3.3% (inactive)
O=C(NCc1cccnc1)c1ccc(CS(=O)(=O)c2ccc(Br)cc2)o1	2.2% (inactive)
COc1ccc(Oc2cn[nH]c2-c2ccc(OC)cc2O)cc1	60.1% (active)
C/C(=N\NC(=O)c1ccc(C)cc1)C1C(=O)c2ccccc2C1=O	-2.2% (inactive)
CC1=NCCN1S(=O)(=O)c1ccc(Br)c(C)c1	-1.3% (inactive)
CSCCC(NC(=O)COc1ccccc1)C(=O)N1CCN(c2cccc(C(F)(F)F)c2)CC1 (stereo unspecified)	1.5% (inactive)
Cc1ccc(C)c(S(=O)(=O)N2CCN(c3ncnc4sccc34)CC2)c1	-10.6% (inactive)
CC(C)c1ccc(-c2nn[nH]n2)cc1	21.6% (inactive)
CC(=O)Nc1ccc(-c2csc(NC(=O)Nc3ccccc3)n2)cc1	104% (active)
CCNC(=O)C1(C)CCCN(C(=O)c2c(C)noc2C)C1 (stereo unspecified)	-7.3% (inactive)
C=C(C)CNC(=S)Nc1ccc(S(=O)(=O)Nc2cnc3ccccc3n2)cc1	9.1% (inactive)
CC(C)C(=O)NCc1cc(-c2ccc(Cl)cc2)no1	0.2% (inactive)
CCC(C(=O)NCc1cccnc1)n1nc(C)c2sc3ccccc3c2c1=O (stereo unspecified)	5.3% (inactive)
COc1ccc(C)cc1Nc1n[n+](-c2ccccc2)c(-c2cccc(Cl)c2Cl)s1	93.6% (active)
CCc1ccc(C2N3CC4([N+](=O)[O-])CN2CC([N+](=O)[O-])(C3)C4(C)C)cc1 (stereo unspecified)	-2% (inactive)
COC(=O)c1ccc(COC(=O)c2cnc(Cl)c(Cl)c2)cc1	-4.5% (inactive)
O=C(O)c1cc(S(=O)(=O)N(Cc2ccccc2)c2ccccc2)ccc1Cl	-1% (inactive)
Cc1c(NC(=O)c2cc(-c3ccc(Cl)s3)nc3ccccc23)c(=O)n(-c2ccccc2)n1C	8.8% (inactive)

Compound	inhibition
O=C(Cn1ncc2c3ccccc3n(Cc3ccccc3)c2c1=O)NCCCN1CCOCC1	0.7% (inactive)
O=C(c1n[nH]c2c1CCC2)N1CCCC(Nc2cccc(F)c2)C1 (stereo unspecified)	-7.9% (inactive)
Cc1nc(-c2ccc(Cl)cc2)sc1C1(C)CC(c2ccc(Br)cc2)=NO1 (stereo unspecified)	56.1% (active)
COc1ccc([C@H]2CC(=O)C=C(c3ccc(OC(F)(F)F)cc3)C2)cc1OC	-1.8% (inactive)
COc1ccc(CCNC(=O)C2CC3Cn4c(nc5cc(C)c(C)cc54)C3N2C)cc1 (stereo unspecified)	60.3% (active)
Cc1cccc(-c2nc3ccc(C(=O)NCCN4CCN(C)CC4)cc3nc2-c2cccc(C)c2)c1	57.4% (active)
CCOc1ccccc1Nc1nnc(SCC(=O)NCC2CCCO2)s1 (stereo unspecified)	-20.1% (inactive)
Cc1ccccc1C(OCC(O)CN1CCCCC1CCO)c1ccccc1 (stereo unspecified)	-0.9% (inactive)
COc1ccc(/C=C/c2nnc(NC(=O)C(C)C)s2)cc1	2% (inactive)
CC(C)c1ccccc1OCC(O)CN(CC(O)COc1cccc2ccccc12)C(C)C (stereo unspecified)	73.4% (active)
CN(c1ccccc1)S(=O)(=O)c1ccc(NC(=O)COc2ccccc2)cc1	16.3% (inactive)
O=C(Nc1ccc(C(=O)O)cc1)/C(=C\c1ccccc1)NC(=O)c1ccc(Br)cc1	9.3% (inactive)
CC1(C(=O)NCc2ccccc2)CSCC(=O)N1CCCN1CCOCC1 (stereo unspecified)	4.3% (inactive)
O=C(NCc1ccccc1)c1onc(CSc2nc3ccccc3[nH]2)c1C(=O)NCc1ccccc1	-2.7% (inactive)
Cc1noc(C)c1COC(=O)Cn1c(C)nc2ccccc21	-0.2% (inactive)
CCOC(=O)C1(CCOC)CCN(Cc2cc3ccccc3s2)CC1	0.4% (inactive)
Cc1ccc(C)c(NC(=O)CCC(=O)N/N=C2/CC(=O)CC(C)(C)C2)c1	3.3% (inactive)
CC(=O)c1c(C)[nH]c(C(=O)OCC(=O)Nc2c(C)cccc2C)c1C	2.6% (inactive)
